Values without a mark were called inactive. Inconclusive results are not listed. Active and inactive are the calls of the source. The call rests on the fitted dose curve.

Test [1] addresses Acetylcholinesterase (Homo sapiens) (UniProt P22303). As to the kind of experiment: Acetylcholinesterase (AChE) small molecule antagonists: colormetric cell-based qHTS assay (AID 1347395). Further: nearly all actives have a fitted effect of over 30% in size. Further: potency means the concentration at half of the fitted maximal effect. The method in brief: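 Colorimetric read-out: DTNB detects thiocholine released when cellular AChE in SH-SY5Y cells hydrolyses acetylthiocholine. Cells attached overnight, received compound for 30 min at 37 C, then substrate mix for 90 min at 37 C.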
On the technique in general: qHTS replaces the single test concentration by a dilution series.

Test [2] shares this target. In words: Acetylcholinesterase (AChE) small molecule antagonists: enzyme-based qHTS assay (AID 1347397). Further: nearly all actives have a fitted effect of over 55% in size. Particulars: Potency: AChE enzyme activity inhibition; outcome: AChE enzyme activity inhibition. In a few lines: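 Recombinant human AChE, dispensed at 50 mU/mL, was preincubated with Tox21 10K compounds or DMSO vehicle for 30 min at room temperature. DTNB plus acetylthiocholine was then added, and thiocholine was measured colorimetrically after a further 10 min.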

Test [3] shares this target. In words: Acetylcholinesterase (AChE) small molecule antagonists: fluorescence cell-based qHTS assay (AID 1347398). Further: nearly all actives have a fitted effect of over 50% in size. Further: potency means the concentration at half of the fitted maximal effect. The note with it: Potency: AChE activity; outcome: AChE activity. The method in brief:
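Human SH-SY5Y cells were plated overnight at 37 C, exposed to compound for 30 min at 37 C, 5% CO2, then given acetylthiocholine plus Thiolite Green for 40 min at room temperature; thiocholine fluorescence (Ex/Em 490/520 nm) reports endogenous AChE activity.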

The target is the same in test [4]. As to the kind of experiment: Acetylcholinesterase (AChE) small molecule antagonists: enzyme-based qHTS assay with human liver microsomes (AID 1347399). Further: nearly all actives have a fitted effect of over 60% in size. Particulars: Potency: qHTS inhibition; outcome: qHTS inhibition. The method in brief:
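Recombinant human AChE (50 mU/mL in the enzyme mix) and human liver microsomes (0.25 mg/mL final) were preincubated with compound and NADPH (0.25 mg/mL final) for 30 min at 37 C. Acetylthiocholine/DTNB was then added; thiocholine was read colorimetrically after 10 min at room temperature.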
On the % scale 0 is the no-effect control and ±100 the full control effect.

Sequence of Acetylcholinesterase (Homo sapiens) (P22303 whole entry, looked up): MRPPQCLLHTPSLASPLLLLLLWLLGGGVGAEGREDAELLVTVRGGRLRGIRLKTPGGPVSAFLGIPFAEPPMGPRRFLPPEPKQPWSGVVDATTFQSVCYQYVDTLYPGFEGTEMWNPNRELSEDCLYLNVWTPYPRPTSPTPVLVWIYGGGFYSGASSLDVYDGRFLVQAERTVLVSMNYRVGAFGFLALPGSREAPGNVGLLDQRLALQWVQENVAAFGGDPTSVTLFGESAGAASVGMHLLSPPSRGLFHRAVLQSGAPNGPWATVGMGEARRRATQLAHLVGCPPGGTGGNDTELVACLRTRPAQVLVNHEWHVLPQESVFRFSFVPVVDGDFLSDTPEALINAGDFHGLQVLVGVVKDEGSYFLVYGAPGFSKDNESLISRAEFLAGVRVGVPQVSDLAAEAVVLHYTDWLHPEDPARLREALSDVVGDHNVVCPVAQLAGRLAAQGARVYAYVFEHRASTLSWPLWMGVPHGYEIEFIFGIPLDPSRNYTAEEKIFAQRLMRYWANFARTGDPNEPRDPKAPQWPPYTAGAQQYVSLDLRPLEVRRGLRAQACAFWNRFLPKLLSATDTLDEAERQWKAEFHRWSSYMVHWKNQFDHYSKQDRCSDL

For `Cn1c(=O)c2c(ncn2CC(O)CO)n(C)c1=O` (configuration not stated), the Potency entry in test [1], in test [2], in test [3] and in test [4] was “inactive” each time.

For `COCCc1ccccn1`, the Potency result in test [1], in test [2], in test [3] and in test [4] was “inactive” throughout.

With `CCCCCCc1ccc(N)cc1`, the Potency entry in test [1], in test [2], in test [3] and in test [4] was “inactive” in each case.

On to `COC(=O)[C@@H]1[C@H]2C[C@H]3c4[nH]c5ccccc5c4CCN3C[C@@H]2CC[C@@H]1O`, for which the Potency entry in test [1], in test [2], in test [3] and in test [4] was “inactive” in each case.

Regarding `N#CCc1ccccc1[N+](=O)[O-]`, the Potency result in test [1], in test [2], in test [3] and in test [4] was “inactive” each time.

For the compound `CC[C@H]1CC[C@H](NCc2cc3c(cc2OC)[C@H]2C[C@H]2C(=O)N3C)[C@H](c2ccccc2)N1`, the results for the Potency in test [1] and in test [3] were 31.7 µM (active) and 35.6 µM (active), respectively. Further, the Potency entry in test [2] and in test [4] was “inactive” each time.

On to `COc1ccc(/C=C/C(=O)c2ccc(OC)cc2OC)cc1`, for which the Potency entry in test [1], in test [2], in test [3] and in test [4] was “inactive” in each case.

In the case of `CC(=O)c1ccc2c(c1)[C@H](NC(=O)c1ccc(F)cc1)[C@@H](O)C(C)(C)O2`, the Potency entry in test [1], in test [2], in test [3] and in test [4] was “inactive” each time.

On to `CCc1cccc(C)c1`, for which the Potency entry in test [1], in test [2], in test [3] and in test [4] was “inactive” throughout.

With `CC[N+]1(CC)CCC(=C(c2ccccc2)c2ccccc2)C1C` (configuration not stated), the Potency entry in test [1], in test [2], in test [3] and in test [4] was “inactive” in each case.

As for `C=CCCCCCCCCCCC`, the activity, negative = inhibition in test [1] was -0.0098% [at 10.5 µM]. The activity change, negative = inhibition in test [2] is 0.273% [at 10.5 µM]; in test [3] it was 5.55% [at 10.5 µM]; in test [4], 0.324% [at 10.5 µM].

As to `COc1cc(N)ccc1C`, the Potency entry in test [1], in test [2], in test [3] and in test [4] was “inactive” throughout.

Turning to `CC(C)(O)c1ccc(C(C)(C)O)cc1`, the Potency result in test [1], in test [2], in test [3] and in test [4] was “inactive” throughout.

Turning to `COC(=O)/C=C/C(C)=C\C=C\C(C)=C\C=C\C=C(C)\C=C\C=C(C)\C=C\C(=O)O`, the Potency entry in test [1], in test [2], in test [3] and in test [4] was “inactive” in each case.

Consider `O=C(O)c1c(Cl)cccc1Cl`, for which the Potency entry in test [1], in test [2], in test [3] and in test [4] was “inactive” throughout.

Take `NCC[C@H](O)C(=O)N[C@@H]1C[C@H](N)[C@@H](O[C@H]2O[C@H](CN)[C@@H](O)[C@H](O)[C@H]2O)[C@H](O)[C@H]1O[C@H]1O[C@H](CO)[C@@H](O)[C@H](N)[C@H]1O`: the activity, negative = inhibition in test [1] is -3.35% [at 0.435 µM]. For the same compound, the activity change, negative = inhibition is 0.773% [at 0.435 µM] in test [2], 5.79% [at 0.439 µM] in test [3] and -1.18% [at 0.435 µM] in test [4].

With `C=C(C)C1CC=C(C)C(O)C1` (configuration not stated), the Potency entry in test [1], in test [2], in test [3] and in test [4] was “inactive” throughout.

Regarding `Oc1cccc(Nc2ccccc2)c1`, the Potency result in test [1], in test [2], in test [3] and in test [4] was “inactive” in each case.

Regarding `NNC(=O)CCCCC(=O)NN`, the Potency entry in test [1], in test [2], in test [3] and in test [4] was “inactive” in each case.

For the compound `C=CC/C=C/C/C=C/C/C=C/C`, the Potency entry in test [1], in test [2], in test [3] and in test [4] was “inactive” each time.

`CC1CNCC(C)O1` (configuration not stated): the Potency result in test [1], in test [2], in test [3] and in test [4] was “inactive” in each case.

With `Nc1ccc(NC(=O)c2ccc(N)cc2)cc1`, the Potency entry in test [1], in test [2], in test [3] and in test [4] was “inactive” each time.

`CC1(C)C(=O)C(C)(C)C1=O`: the Potency entry in test [1], in test [2], in test [3] and in test [4] was “inactive” in each case.

As for `CC(=O)N(c1onc(C)c1C)S(=O)(=O)c1ccc(N)cc1`, the Potency entry in test [1], in test [2], in test [3] and in test [4] was “inactive” in each case.

Consider `CCCCCCCCCCCCCCCCOP(=O)([O-])OCC[N+](C)(C)C`, for which the Potency entry in test [1], in test [2], in test [3] and in test [4] was “inactive” each time.

Turning to `CO/N=C(\C(=O)N[C@@H]1C(=O)N2C(C(=O)O)=C(CSc3nc(=O)c(O)nn3C)CS[C@H]12)c1csc(N)n1`, the Potency result in test [1], in test [2], in test [3] and in test [4] was “inactive” throughout.

With `CCCC(C)C=O` (configuration not stated), the Potency result in test [1], in test [2], in test [3] and in test [4] was “inactive” throughout.

Consider `CCCCC(CC)CNCC(CC)CCCC` (configuration not stated), for which the Potency entry in test [1], in test [2], in test [3] and in test [4] was “inactive” in each case.

For the compound `CC(C)=CCC[C@H](C)CCO`, the Potency entry in test [1], in test [2], in test [3] and in test [4] was “inactive” each time.

In the case of `NC(=O)Nc1ccc(Cl)cc1`, the Potency entry in test [1], in test [2], in test [3] and in test [4] was “inactive” in each case.

In the case of `CN(C)CCOCCO`, the Potency entry in test [1], in test [2], in test [3] and in test [4] was “inactive” in each case.

On to `CC(C)O`, for which the Potency result in test [1], in test [2], in test [3] and in test [4] was “inactive” each time.

Turning to `C[C@@H]1C[C@H]2[C@@H]3CCC4=CC(=O)C=C[C@]4(C)[C@@]3(F)[C@@H](O)C[C@]2(C)[C@@]1(O)C(=O)CO`, the Potency result in test [1], in test [2], in test [3] and in test [4] was “inactive” throughout.

For the compound `CC/C=C\CCOC(=O)c1ccccc1`, the Potency result in test [1], in test [2], in test [3] and in test [4] was “inactive” in each case.

For `O=C(O)c1cccc(-c2noc(-c3ccccc3F)n2)c1`, the Potency result in test [1], in test [2], in test [3] and in test [4] was “inactive” throughout.

For the compound `Cc1nc([N+](=O)[O-])cn1-c1ccc([N+](=O)[O-])cc1`, the Potency result in test [1], in test [2], in test [3] and in test [4] was “inactive” each time.

As for `NCc1ccco1`, the Potency entry in test [1], in test [2], in test [3] and in test [4] was “inactive” throughout.

On to `O=[N+]([O-])c1ccc(Nc2ccc(Nc3ccccc3)c(S(=O)(=O)O)c2)c([N+](=O)[O-])c1`, for which the Potency entry in test [1], in test [2], in test [3] and in test [4] was “inactive” each time.

(Values after PubChem BioAssay (Tox21).)
